In PubChem BioAssay (NCI):
About 83,000 compounds went through this panel and 20% of them were active in at least one assay; those are over-represented in the sample as a whole.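 Values shown are percent growth following 48 h exposure of cells in 96-well plates to a single concentration of compound; below 10 was considered active.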 Unmarked numbers belong to inactive results. Activity calls are given as the source filed them.

These compounds were tested on A498 renal (assay: NCI-60 one-dose screen, 48 h (100 = growth as untreated, 0 = no growth, -100 = all killed)). Conditions: 10 µM unless noted.
Procedure: Growth inhibition of the A498 human tumor cell line is measured as a screen for anti-cancer activity. Cells are grown in 96 well plates and exposed to the test compound for 48 hours. Compounds are tested at a single concentration, which is 10^-5 M for most compounds. The reported endpoint is percent growth (GI% or GIPRCNT), where numbers from 0 - 100% represent growth inhibition, and numbers from -100% - 0 represent cell death. For example, a value of 40 represents 60% growth inhibition. A value of 0 means no net growth occurred over the course of the experiment. A value of -40 indicates 40% of cells at the beginning of the experiment died by the end of the experiment. A value of -100 means all cells are dead at the end of the experiment.
NCI-60 Human Tumor Cell Lines Screen was performed using the standard one-dose NCI protocol, which is described in more detail at https://dtp.cancer.gov/discovery_development/nci-60/default.htm.
Compounds with GIPRCNT values below 10 were considered active. Activity score was based on GIPRCNT using the following formula: […]
Score is 0 for GIPRCNT values of 100 or above, 50 for GIPRCNT values of 0, and 100 for GIPRCNT values of -100.

| Compound | growth |
| --- | --- |
| COc1ccc(OCC(=O)OC(C)C)cc1 | 92% |
| CC1(C)[C@@H](O)CC[C@]2(C)[C@H]3CC[C@@H]4[C@H]5[C@H](c6cn(-c7ccccc7)nn6)CC[C@]5(CO)CC[C@@]4(C)[C@]3(C)CC[C@@H]12 | 87.6% |
| COc1ccc2[nH]c(=O)c(/C=C/C(=O)c3ccccc3OC)cc2c1 | 21.7% |
| CC1CCN(CCCCCOc2ccc3oc4cc(Cl)ccc4c(=O)c3c2)CC1 | 85.2% |
| O=[N+]([O-])c1ccc(N=Nc2c(O)c(N=Nc3cc([N+](=O)[O-])cc([N+](=O)[O-])c3O)cc(N=Nc3cc(S(=O)(=O)O)cc4cc(S(=O)(=O)O)cc(O)c34)c2O)cc1 | 107% |
| COc1ccc(-n2nc(C(=O)NCC(=O)O)nc2-c2ccccc2)cc1 | 113% |
| CCOC(=O)c1c(C)nc2c(c1N)/C(=C/c1cccs1)C(=O)N2c1ccc(OC)cc1 | 35.1% |
| O=C1CC(c2ccc(O)c(O)c2)Oc2cc(O)c([C@@H]3O[C@H](CO)[C@@H](O)[C@H](O)[C@H]3O)c(O)c21 (stereo not given in full) | 108% |
| N#CCNc1ccc(C(=O)O)cc1 | 106% |
| OCCNc1nc(NCCO)nc(Nc2ccc(C3=NN(c4cc(Cl)cc(Cl)c4)C(c4ccc(Cl)cc4)C3)cc2)n1 (stereo not given) | 71.2% |
| C=C(C)[C@@H]1CC[C@]2(C(=O)NCCCO)CC[C@]3(C)[C@H](CC[C@@H]4[C@@]5(C)CCCNC(C)(C)[C@@H]5CC[C@]43C)[C@@H]12 | 95.8% |
| COc1ccc([C@H]2[C@@H](F)C(=O)N2c2cc(OC)c(OC)c(OC)c2)cc1F | -5.5% (active) |
| CCOC(=O)c1ccc(Nc2ncnc3ccc(NC(=O)c4ccccc4)cc23)cc1 | 106% |
| CC1=C/C(=N\N=C2/C=C(C)CC(C)(C)C2)CC(C)(C)C1 | 94.4% |
| CCCCn1c(=O)c(/C=C/C(=O)/C=C/c2ccc(O)c(OC)c2)cc2ccc(Cl)cc21 | 77.6% |
| Cc1cc(Nc2nc(SCc3ccc(C(=O)Nc4ccc(F)cc4N)cc3)nn3cccc23)n[nH]1 | 5.84% (active) |
| O=C1C(Cl)=C(Nc2ccc3c(c2NC2=C(Cl)C(=O)c4ccccc4C2=O)C(=O)c2ccccc2C3=O)C(=O)c2ccccc21 | 50.5% |
| COc1ccc(C(=O)c2cc(F)c(F)c(OC)c2F)cc1OC(=O)CCl | 94.5% |
| Cc1nn(-c2ccc(-c3ccc(OC(F)(F)F)cc3)cc2)c2nc(-c3ccccc3)nc(N)c12 | 90.2% |
| COc1ccc(-c2nc(C#N)c(NCC(c3ccc(Cl)cc3)N3CCCCC3)o2)cc1 (stereo not given) | 108% |

| Compound | growth |
| --- | --- |
| C#CCOC(=O)[C@]1(C)CCC[C@]2(C)[C@H]3C[C@H]4C(C(C)C)=C[C@]3(CC[C@H]21)[C@@H]1C(=O)CCC(=O)[C@@H]14 | 66.5% |
| N#Cc1c(-c2ccc(Cl)cc2)cc(-c2cc3ccccc3o2)nc1SCC(=O)c1ccc(Cl)cc1 | 111% |
| Cc1nc(C)c(C)nc1C | 102% |
| Cc1cccc(C)c1NC(=O)CN(CC(C)C)CC(O)COc1ccccc1 (stereo not given) | 63.8% |
| COCCOC(=O)COc1ccc(OC)cc1 | 88.2% |
| COc1cc(-c2csc(NC(=O)Nc3cc(Cl)cc(Cl)c3)n2)cc(OC)c1OC | -25.9% (active) |
| O=C(Nc1cc(=O)[nH]c(=O)[nH]1)C(Cl)Cl | 100% |
| COc1ccc(C(C)c2cc(OC)c(OC)c(OC)c2)cc1 (stereo not given) | 15.7% |
| COCCOCCOCc1n(Cc2ccc3ccccc3n2)c2ccccc2[n+]1Cc1ccc2ccccc2n1 | 78.1% |
| Cc1cccc(C)c1Nc1nnc(-c2ccc(F)cc2)o1 | 103% |
| COc1ccc2c(c1)OC13Oc4cc(OC)ccc4C=C1CCCCC3=C2 | 98.2% |
| FC(F)(F)c1ccc2c(Nc3cccc(C4CC(c5ccccc5)=NN4c4ccc(Cl)cc4)c3)ccnc2c1 (stereo not given) | 66.3% |
| COc1ccccc1-c1ccc2nc(NC(=O)Nc3cc(C(F)(F)F)cc(C(F)(F)F)c3)sc2c1 | -26.7% (active) |
| COc1cc(C)ccc1Oc1nc(Nc2ccc(N3CCOCC3)cc2)ncc1N=Cc1cc(C(F)(F)F)cc(C(F)(F)F)c1 | 58.8% |
| Cc1ccc2nc3nc4ccc[nH]c4cc3c2c1 | 124% |
| C=C(C)[C@@H]1CC[C@]2(C(=O)O)CC[C@]3(C)[C@H](CC[C@@H]4[C@@]5(C)C[C@@H](CC#Cc6ccccc6)C(=O)C(C)(C)[C@@H]5CC[C@]43C)[C@@H]12 | 32.9% |
| COc1ccc(-c2cc(-c3nnc(SCC(=O)Nc4ccc(/C(C)=N\O)cc4)o3)c3ccccc3n2)cc1 | 101% |
| COc1ccc(C(=O)c2cc(OC)c(OC)c(OC)c2)cc1OC(=O)C(Cl)(Cl)Cl | 46.5% |
| C[C@H](Oc1cc(-c2cnn(C3CCNCC3)c2)cnc1N)c1c(Cl)ccc(F)c1Cl | 68% |
| COc1cc(C(=O)Nc2cc(O)c(C/C=C(\C)CCC=C(C)C)c(O)c2)cc2c1O[C@]1(C)CC[C@@H](O)C(C)(C)[C@H]1C2 | -25.7% (active) |
